Cycloheximide cs – Cycloheximide Counterscreen for Small Molecule Inhibitors of Shiga Toxin | AID 2314, 2010 | 300,000 tested, 12% active | max response, % | cell reporter, cycloheximide protein synthesis inhibition counterscreen; in the data active means max response mostly above about 13%, no sharp cut-off; inactive means mostly below about 14%; further: read at 38.3 µM for the half of the compounds with a filed dose; 0% is about no effect
Marburg entry inh – qHTS for inhibitors of binding or entry into cells for Marburg Virus. AID 540276, 2011. Marburg virus pseudotyped entry inhibition, cell reporter. 300,000 tested, 1.8% active. Potency, µM (series often up to 37.8 µM), for inactives: at the top dose activity change, negative = inhibition, hits mostly inhibitors; calls by dose curve; tested in HEK293 cells; further: potency means the concentration at half of the fitted maximal effect; on the % scale 0 is the no-effect control and ±100 the full control effect
Shiga toxin inh – A qHTS for Small Molecule Inhibitors of Shiga Toxin | Vero cells, Shiga toxin protein synthesis inhibition reporter | inhibition, % at 38.7 µM | 290,000 tested, 9.2% active | AID 2315, 2010; in the data active means inhibition mostly above about 28%, no sharp cut-off; inactive means mostly below about 43%; further: 0% is about no effect
Lassa entry inh – qHTS for Inhibitors of binding or entry into cells for Lassa Virus; Lassa virus pseudotype entry inhibition, cell reporter; Potency, µM (titrated, usually from 37.9 µM), without a hit: at the highest dose activity change, negative = inhibition, usual class: inhibitors; 300,000 tested, 1.2% active; AID 540256, 2011; calls by dose curve; tested in HEK293 cells; further: potency means the concentration at half of the fitted maximal effect; on the % scale 0 is the no-effect control and ±100 the full control effect; nearly all actives have a fitted effect of over 50% in size
The depositor's hits bear a star; [ ] = remark or other dose. Shown are actives, neighbours in structure and some others; about 12% of the full set was active somewhere.

What do the screens show for `O=C(Nc1ccc(-c2cn3ccsc3n2)cc1)C1CC1`?
Cycloheximide cs: 61*; Marburg entry inh: -4%; Shiga toxin inh: 43*; Lassa entry inh: inconclusive

What do the screens show for `OC[C@@H]1[C@@H](c2ccc(F)cc2)C(c2ccc(F)cc2)=NN1c1ccccc1`?
Cycloheximide cs: 0; Shiga toxin inh: inactive

What do the screens show for `O=C(Nc1ccc(Cl)cc1)OCc1cn(-c2ccc(Cl)cc2)nn1`?
Cycloheximide cs: -3; Marburg entry inh: 12%; Shiga toxin inh: 23; Lassa entry inh: 14%

Results for C#Cc1ccc(CN2CCC(Oc3cc(C(=O)NC4CC4)ccc3OC)CC2)cc1 ?
Cycloheximide cs: 1; Shiga toxin inh: -5

Results for COc1ccccc1/C=C/C(=O)NCCC1=CCCCC1 ?
Cycloheximide cs: 29*; Marburg entry inh: inconclusive; Shiga toxin inh: 118*; Lassa entry inh: 7.9µM*

How did CC1CCC(NC(=O)c2ccc3snnc3c2)CC1 (configuration not stated) do in these assays?
Cycloheximide cs: 41*; Shiga toxin inh: 50*

How did Cc1ccccc1NC(=O)c1cc(C(=O)c2cc(Cl)ccc2O)cn(-c2ccccc2C)c1=O do in these assays?
Cycloheximide cs: 39*; Marburg entry inh: inconclusive; Shiga toxin inh: 46*; Lassa entry inh: inconclusive

What do the screens show for `CCn1nnnc1NCc1ccc(OCc2ccc(F)cc2Cl)c(OC)c1`?
Cycloheximide cs: -3; Marburg entry inh: 10µM*; Shiga toxin inh: -4; Lassa entry inh: inconclusive

What do the screens show for `CCCCC1CCC(C(=O)NCC(c2ccco2)N2CCOCC2)CC1` (configuration not stated)?
Cycloheximide cs: 13; Shiga toxin inh: -4

How did O=C(Cc1c[nH]c2ccccc12)NCc1ccco1 do in these assays?
Cycloheximide cs: 2; Marburg entry inh: 5%[46.1 µM]; Shiga toxin inh: -12; Lassa entry inh: 1%

How did CN1C(=O)/C(=C/c2ccc(OCc3ccccc3F)cc2)N(C)C1=S do in these assays?
Cycloheximide cs: -3

Results for CCOc1ccc(C2=NNC(c3cccs3)=Nc3ccc(OCC)cc32)cc1 ?
Cycloheximide cs: 4; Marburg entry inh: -2%; Shiga toxin inh: 30*

Results for O=C(NCCOc1ccccc1)C(=O)NCC1CCCO1 (configuration not stated) ?
Cycloheximide cs: 12*; Marburg entry inh: 20%[46.1 µM]; Shiga toxin inh: 37*; Lassa entry inh: 3%[46.1 µM]

What do the screens show for `COc1ccc(-c2coc3cc4oc(=O)cc(-c5ccccc5)c4cc23)cc1F`?
Cycloheximide cs: -3; Marburg entry inh: inconclusive; Shiga toxin inh: 6; Lassa entry inh: inconclusive

What do the screens show for `COc1cccc2c1O/C(=N\O)C(C(=O)Nc1cccc(Br)c1)C2` (configuration not stated)?
Cycloheximide cs: 33*; Marburg entry inh: 5%[46.1 µM]; Shiga toxin inh: 80*; Lassa entry inh: -14%[46.1 µM]

How did O=C(Nc1cccc(Cl)c1)N1CCOCC1 do in these assays?
Cycloheximide cs: 4; Shiga toxin inh: 4

What do the screens show for `C=CCn1c(O)c(C(CC)=Nc2cccc(C(=O)O)c2)c(=O)[nH]c1=O`?
Cycloheximide cs: 76*; Marburg entry inh: 0%[46.1 µM]; Shiga toxin inh: 76*; Lassa entry inh: 24%[46.1 µM]

What do the screens show for `Cc1cc(N2CCCCC2)n2nc(C)c(-c3ccccc3)c2n1`?
Cycloheximide cs: 6; Marburg entry inh: -20%; Shiga toxin inh: 49; Lassa entry inh: inconclusive

Results for CC1CN/C(=C\C(=O)c2ccc(Cl)cc2)C(=O)N1 (configuration not stated) ?
Cycloheximide cs: 25*; Marburg entry inh: inconclusive; Shiga toxin inh: 50; Lassa entry inh: inconclusive

How did CCOc1ccc(C2CC(=O)N(Nc3ccc([N+](=O)[O-])cc3[N+](=O)[O-])C2=O)cc1 (configuration not stated) do in these assays?
Cycloheximide cs: 1; Marburg entry inh: 13%; Shiga toxin inh: 1; Lassa entry inh: inconclusive

How did C=CCn1c(C)cc(C(=O)CSc2nc3ccccc3c(=O)[nH]2)c1C do in these assays?
Cycloheximide cs: 63*; Marburg entry inh: inconclusive; Shiga toxin inh: 90*; Lassa entry inh: inconclusive

Results for Clc1ccccc1C1CC(c2ccccc2)=Nc2ccccc2N1 (configuration not stated) ?
Cycloheximide cs: 43*; Marburg entry inh: inconclusive; Shiga toxin inh: 93*; Lassa entry inh: -2%

Results for Cc1cnc(C(=O)OC(C)C(=O)Nc2ccc3c(c2)OCCO3)cn1 (configuration not stated) ?
Cycloheximide cs: -1; Marburg entry inh: 8%; Shiga toxin inh: 5; Lassa entry inh: 0%

Results for Cn1cc(C(=O)c2cccc(Cl)c2)cc1/C=N\O ?
Cycloheximide cs: 33*; Marburg entry inh: 3%[46.1 µM]; Shiga toxin inh: 39; Lassa entry inh: -24%

Results for Cc1cccc(CN2CCc3c(OCC(=O)NCc4ccco4)cccc3C2=O)c1 ?
Cycloheximide cs: 13*; Marburg entry inh: 9%; Shiga toxin inh: 18; Lassa entry inh: inconclusive

What do the screens show for `O=C(NC1CCCC1)c1ccc2nc[nH]c2c1`?
Cycloheximide cs: -1; Marburg entry inh: 23%; Shiga toxin inh: 16; Lassa entry inh: -3%

Results for COc1ccc(/C=N/n2cnn(Cc3ccccc3Cl)c2=S)cc1 ?
Cycloheximide cs: 36*; Marburg entry inh: inconclusive; Shiga toxin inh: 44; Lassa entry inh: inconclusive

What do the screens show for `COCCN(C(=S)Nc1cccc(C)c1)C(C)c1cccnc1` (configuration not stated)?
Cycloheximide cs: -6; Marburg entry inh: 3%[46.1 µM]; Shiga toxin inh: -14; Lassa entry inh: 16%

What do the screens show for `CN(C)c1ccc(C(CNC(=O)Cc2cccc3ccccc23)N(C)C)cc1` (configuration not stated)?
Cycloheximide cs: -3; Shiga toxin inh: -6

Results for C/C(=N\Nc1cccc2cccnc12)c1ccc(N)cc1 ?
Cycloheximide cs: 36*; Marburg entry inh: inconclusive; Shiga toxin inh: 119*; Lassa entry inh: 2%[46.1 µM]

Results for O=c1ccc(NS(=O)(=O)c2ccccc2)cn1Cc1ccc(Cl)c(Cl)c1 ?
Cycloheximide cs: -2; Marburg entry inh: -14%; Shiga toxin inh: 18; Lassa entry inh: 14%

How did Nc1ccccc1SCc1c(Cl)cccc1Cl do in these assays?
Cycloheximide cs: 1; Marburg entry inh: 10%[46.1 µM]; Shiga toxin inh: 22; Lassa entry inh: 28%

What do the screens show for `Cc1ccccc1NC(=O)Nc1ccccc1C(N)=O`?
Cycloheximide cs: -3; Marburg entry inh: -14%; Shiga toxin inh: 14; Lassa entry inh: 9%

What do the screens show for `COc1ccc(C(=O)N2CCc3c([nH]c4ccccc34)C2C(F)(F)F)cc1` (configuration not stated)?
Cycloheximide cs: -2; Shiga toxin inh: -5

What do the screens show for `O=C(CSc1n[nH]c(=O)[nH]c1=O)Nc1ccc2c(c1)C(=O)c1ccccc1C2=O`?
Cycloheximide cs: 27*; Shiga toxin inh: 68*

What do the screens show for `CCCCn1nc(NC(=O)c2cccs2)c2cc3ccccc3nc21`?
Cycloheximide cs: 10; Marburg entry inh: 16µM*; Shiga toxin inh: 34; Lassa entry inh: inconclusive

How did COc1cc(O)oc1C=Nc1ccc(Cl)cc1 do in these assays?
Cycloheximide cs: 15; Marburg entry inh: 7%; Shiga toxin inh: 20; Lassa entry inh: 3%

From PubChem
